Assay outcomes: PubChem, several laboratories
Rpn11 inh: blocks the human proteasome subunit Rpn11. human 26S proteasome, Ub4-pepOG fluorescence polarization; 20S core pre-blocked with epoxomicin. hit rate 0.59% among 360,000. inhibition, % at 20 µM. AID 588493;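 active = inhibition at 20 µM, scaled to each plate's controls, above about 33%, limit read from the data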
GRIN3A LBD mod: modulates the human NR3A ligand-binding domain. NR3A LBD differential scanning fluorimetry, Tm shift; 0% = protein alone, 100% = glycine-bound protein. Tm shift relative to glycine control, % at 25 µM. hit rate 2.5% among 340,000;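 active = melting temperature shift of at least 10% of the positive control shift, at one fixed dose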
TPT1 inh: C. albicans TPT1 enzyme inhibition; hit rate 0.81% among 300,000; recombinant caTPT1, FP RNA substrate dephosphorylation; inhibition, % at 5 µM; AID 1962;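 active = inhibition above the mean of all tested compounds plus 3 SD, set per screening campaign, cut at about 24% in these data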;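 also: plate controls were DMSO alone for no effect and ferristatin control at 100 nM for full effect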
dFosB act-1: mouse delta FosB homodimer activation; P13346; purified delta FosB, TAMRA-CDK5 oligo fluorescence polarization; percent of positive-control signal above neutral wells; activation, % at 25 µM; hit rate 0.99% among 340,000; AID 493131;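 active = mean activation above about 17%, with every replicate also reaching it, limit read from the data, passing the limit was not always enough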
Target sequence (P13346 whole entry, looked up): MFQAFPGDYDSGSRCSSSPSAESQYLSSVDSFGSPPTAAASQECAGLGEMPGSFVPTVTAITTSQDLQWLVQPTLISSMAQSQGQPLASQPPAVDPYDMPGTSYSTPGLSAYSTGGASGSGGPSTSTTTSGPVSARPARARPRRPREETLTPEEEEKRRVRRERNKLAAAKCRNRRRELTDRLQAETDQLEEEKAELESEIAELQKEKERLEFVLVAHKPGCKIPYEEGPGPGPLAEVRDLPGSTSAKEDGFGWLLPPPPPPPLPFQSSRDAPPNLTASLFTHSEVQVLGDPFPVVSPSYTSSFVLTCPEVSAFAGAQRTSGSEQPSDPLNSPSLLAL
EBNA-1 inhibitor: blocks EBNA-1 binding to DNA; EBNA-1 DNA binding, fluorescence polarization; inhibition, % at 14.8 µM; hit rate 0.34% among 300,000; AID 1950; in the data active = inhibition above about 28%
ZTA DNA inh: blocks Epstein-Barr virus ZTA, an EBNA-1 counter-screen | AID 2234 | hit rate 0.15% among 320,000 | ZTA-DNA binding, fluorescence polarization | inhibition, % at 11 µM | P03206; in the data active = inhibition above about 33%
Target sequence (P03206 whole entry, looked up): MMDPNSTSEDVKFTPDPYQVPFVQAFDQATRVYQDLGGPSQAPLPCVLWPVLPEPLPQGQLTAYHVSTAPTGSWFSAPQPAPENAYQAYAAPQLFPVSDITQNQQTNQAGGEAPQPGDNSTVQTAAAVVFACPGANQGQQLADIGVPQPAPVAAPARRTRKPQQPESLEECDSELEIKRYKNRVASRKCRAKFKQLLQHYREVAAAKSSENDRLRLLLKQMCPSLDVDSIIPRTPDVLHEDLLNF
TPT1 inh confirm: TPT1 (C. albicans) inhibition, confirmation; shares compounds with TPT1 inh; hit rate 74% among 2,400; AID 2149; recombinant caTPT1, fluorescence polarization, RNase T1 coupled; inhibition, % at 5 µM;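 active = inhibition above the primary screen limit, the mean inhibition of all tested compounds plus 3 SD, cut at about 25% in these data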
RNase T1 inh: blocks Aspergillus oryzae RNase T1, a TPT1 counter-screen. shares compounds with TPT1 inh. RNase T1 cleavage, fluorescence polarization, 1536-well. inhibition, % at 5 µM. hit rate 83% among 2,400. AID 2153;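 active = inhibition above the solvent-only control well mean plus 3 SD, limit set per screening run, cut at about 23% in these data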;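 also: plate controls were DMSO wells with enzyme for no effect and wells without RNase T1 for full effect; inhibitors block cleavage so intact labeled substrate keeps polarization high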
Zta DNA confirm: confirmation of Epstein-Barr virus ZTA DNA binding inhibitors. shares compounds with ZTA DNA inh. Zta-ZRE DNA binding, fluorescence polarization. inhibition, % at 11.1 µM. hit rate 30% among 320;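 active = mean inhibition across triplicate runs above the hit threshold derived for the original primary screen, cut at about 33% in these data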;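 also: 0% = Zta with DMSO and 100% = wells lacking Zta protein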
EBNA-1 counter: EBNA-1 DNA binding inhibition, counter-screen for ZTA; fluorescence polarization; shares compounds with ZTA DNA inh; inhibition, % at 14.8 µM; 320 tested, under 10 active; call rule not given here
dFosB act-2: enhances mouse delta FosB homodimer binding to DNA; shares compounds with dFosB act-1; purified delta FosB, TAMRA-CDK5 oligo fluorescence polarization; normalised: neutral wells 0, positive control 100; activation, % at 24.9 µM; 2,400 tested, under 10 active; AID 588690;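 active = highest replicate activation at or above 34% and every replicate reaching that threshold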;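 also: higher polarization means more probe DNA bound by delta FosB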
Rpn11 inh conf: confirmation of human proteasome Rpn11 inhibitors; hit rate 29% among 1,900; shares compounds with Rpn11 inh; purified human 26S proteasome, Ub4-pepOG fluorescence polarization; proteasome pretreated with epoxomicin; inhibition, % at 20 µM
MMP-2 inh: MMP-2 (human) inhibition counter-screen | shares compounds with Rpn11 inh | recombinant MMP-2, FRET peptide cleavage fluorescence | inhibition, % at 20 µM | hit rate 4% among 1,900 | AID 602330;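 also: human MMP-2 activated beforehand with APMA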
Thrombin inh: blocks bovine thrombin, flagging nonselective RPN11 hits; shares compounds with Rpn11 inh; inhibition, % at 20 µM; bovine thrombin cleavage of Ub4-pepOG, fluorescence polarization; hit rate 13% among 1,900; AID 602333;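 active = mean inhibition at least 40% at 20 µM, or signal 3 deviations below plate average, so some actives read negative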;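 also: plate controls were thrombin with DMSO for no effect and buffer wells lacking thrombin for full effect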
An asterisk follows results filed as active; ? = inconclusive; . = not tested or not shown. In the library only some 4.5% were active in any assay of this set; here they are far more common. Rule as the data show it, unless noted: active = inhibition above about 40%; inactive = the rest.

SMILES	Rpn11 inh	GRIN3A LBD mod	TPT1 inh	dFosB act-1	EBNA-1 inhibitor	ZTA DNA inh	TPT1 inh confirm	RNase T1 inh	others
COC(=O)[C@]1(C)N[C@H](CN(C)C(=O)Nc2ccc(F)cc2)[C@@H]2C(=O)N(C)C(=O)[C@@H]21	-1	1	.	4	.	.	.	.
N=c1oc2cc(O)ccc2cc1C(=O)Nc1ccc(Cl)cc1	12	20*	50*	27*	-3	-5	70*	80*	dFosB act-2=1
COc1ccc(C2=NN(c3nc(-c4ccccc4)c(CC(=O)O)s3)C(c3ccco3)C2)cc1 (stereo unspecified)	69*	-15	60*	-4	40*	-6	37*	49*	Rpn11 inh conf=25;MMP-2 inh=24;Thrombin inh=17
COc1ccc(CC(=O)Nc2ccc(-c3noc(-c4ccccc4OC)n3)cc2)cc1	2	4	-1	?	20	-7	.	.
COc1cc(/C=C2\SC(=S)N(Nc3ncc(C(F)(F)F)cc3Cl)C2=O)ccc1O	72*	14*	27*	5	6	-4	32*	43*	Rpn11 inh conf=75*;MMP-2 inh=-20;Thrombin inh=75*
N#C/C(=C/c1ccc(-c2cc(C(=O)O)cc(C(=O)O)c2)o1)c1nc2ccccc2s1	.	.	141*	.	-5	61*	141*	133*	Zta DNA confirm=25;EBNA-1 counter=-1
COc1cc(NC(=O)C2=C(N3CCOCC3)/C(=C\c3ccc(N(C)C)cc3)CCC2)cc(OC)c1OC	29	-2	32*	3	5	100*	21	26*	Zta DNA confirm=-5;EBNA-1 counter=-3
COCCn1c(SCc2nc3sc(C(=O)OC)c(C)c3c(=O)[nH]2)nc2ccccc21	50*	-9	26*	-4	3	-1	24	33*	Rpn11 inh conf=20;MMP-2 inh=-45;Thrombin inh=19
Cc1ccc(O)c(C(=O)c2cc(C#N)c3nc4ccccc4n3c2)c1	.	4	39*	24*	6	7	59*	72*	dFosB act-2=8
O=C(Cn1cccc1C(=O)c1ccccc1)NCc1ccc(F)cc1	2	-1	-4	-18	-11	-11	.	.
COc1cccc(/C=C2\Oc3ccc(O)cc3C2=O)c1O	44*	-6	49*	-13	-17	-9	71*	79*	Rpn11 inh conf=-6;MMP-2 inh=-73;Thrombin inh=-13
O=C(c1ccc(N2CCCC2=O)cc1)N1CCN(c2ccccc2O)CC1	-3	-2	.	-7	.	2	.	.
Cc1ccc(S(=O)(=O)Nc2cc(C)cn(Cc3ccc(F)cc3)c2=O)cc1	60*	1	24*	1	-10	-4	36*	47*	Rpn11 inh conf=33;MMP-2 inh=-19;Thrombin inh=59*
Cc1ccc(C(=O)Nc2cnc3ccccn3c2=O)cc1	2	0	0	-1	10	3	.	.
O=C1C(=C2SCCCS2)CC/C1=C\c1ccc(F)cc1	6	-2	-1	-1	-3	6	.	.
COc1cc(C(=O)NCC(=O)OCc2ccccc2Cl)cc(OC)c1OC	2	0	-2	-6	10	7	.	.
COc1ccc(C(=O)Nc2ccc(S(=O)(=O)N3CCc4ccccc43)cc2)cc1	4	5	1	13	1	3	.	.
CCCCC(NC(=O)Cc1c(C)c2cc3c(C)c(C)oc3c(C)c2oc1=O)C(=O)O (stereo unspecified)	-5	-1	-3	-1	6	2	.	.
CC(C)N1CCc2c(sc(NC(=O)c3cc(-c4cccs4)nc4ccccc34)c2C(N)=O)C1	57*	5	44*	-1	3	9	14	22*	Rpn11 inh conf=128*;MMP-2 inh=2;Thrombin inh=56*
Nc1nc(Cl)nc2c1ncn2C1CC(O)C(CO)O1 (stereo unspecified)	-5	2	-1	-4	4	6	.	.
CCn1c(C)c(C2=CCN(S(=O)(=O)c3ccccc3)CC2)c2ccccc21	6	0	28*	31*	3	0	17	29*	dFosB act-2=0
CC(C(=O)O)N1C(=O)/C(=C/C=C/c2ccco2)SC1=S (stereo unspecified)	.	0	61*	-17	26	58*	34*	45*	Zta DNA confirm=73*;EBNA-1 counter=9
O=C1/C(=C\c2c(NCCOCCO)nc3ccccn3c2=O)SC(=S)N1Cc1ccco1	.	4	86*	-12	2	42*	86*	87*	Zta DNA confirm=24;EBNA-1 counter=7
O=C(N/N=C\c1c(O)ccc2ccccc12)c1ccc(Cn2cccn2)o1	.	-8	40*	0	-5	13	45*	49*
O=C(N/N=C/c1sc(=O)n(-c2ccccc2)c1Cl)c1ccncc1	57*	-4	32*	-3	10	1	69*	81*	Rpn11 inh conf=25;MMP-2 inh=-26;Thrombin inh=12
SMILES	Rpn11 inh	GRIN3A LBD mod	TPT1 inh	dFosB act-1	EBNA-1 inhibitor	ZTA DNA inh	TPT1 inh confirm	RNase T1 inh	others
N#Cc1c(Nc2cccc(F)c2)sc2c(O)cc(=O)[nH]c12	.	1	51*	-12	-4	-9	29*	40*
Clc1ccc(/C=N/NC2=Nc3cccc4cccc2c34)cc1	28	-9	13	2	-2	-1	.	.
c1cc(Nc2cccc3nccnc23)c2nccnc2c1	34*	0	25*	-13	-9	6	25*	35*	Rpn11 inh conf=31;MMP-2 inh=-43;Thrombin inh=26
Cn1c(-c2ccc(C#N)cc2)c(C#Cc2ccccc2)c2ccccc21	13	-4	.	-2	.	.	.	.
COc1cccc(COC(=O)c2ccc(S(=O)(=O)N3CCC(C)CC3)cc2)c1OC	4	7	-2	6	7	4	.	.
CN(CC(=O)N1CCc2ccccc2C1)c1ccccc1	-9	2	2	0	9	1	.	.
CN(C)S(=O)(=O)c1ccc(Cl)c(NC(=O)CNC2(C)CCS(=O)(=O)C2)c1 (stereo unspecified)	-4	2	.	-1	.	.	.	.
O=C1C(=Cc2ccc(Br)o2)C(=O)c2ccccc21	.	-10	26*	-13	2	52*	26*	28*	Zta DNA confirm=51*;EBNA-1 counter=13
